Rows were chosen to be rich in hits. Some 2.9% of all compounds tested hit in one or more screens of this group.
Wnt bcat act = Wnt/beta-catenin pathway activation. Wnt/beta-catenin reporter cell assay, activator, plate reader. 300,000 compounds, 1.2% hits. activation, % at 9.35 µM; in the data active means activation above about 30%, passing the limit was not always enough;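 further: 0% = neutral control wells and 100% = positive control wells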
MITF TRPM1 inh = inhibitors of MITF-driven TRPM1 promoter in melanoma cells; 330,000 compounds, 0.83% hits; inhibition, % at 12.5 µM; SK-MEL-5 TRPM1 promoter luciferase, 24 h;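 active means mean inhibition across replicates of 60% or more, whatever share of single replicates reaches that level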
N-glyco inh = blocks N-linked glycosylation in D54 reporter cells. D54 ERlucT glycosylation luciferase reporter, 24 h; percent of 100 nM tunicamycin response. reporter increase, % at 12.5 µM. 360,000 compounds, 0.23% hits;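 active means mean luciferase reporter signal, scaled so untreated is 0 and the glycosylation-blocking control 100, at or above a set limit in every replicate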;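 further: luciferase carries N-glycosylation sites so blocking glycosylation raises the light; 0% = median of neutral control wells and 100% = median of 100 nM tunicamycin wells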
NSD2 HMT inh = inhibitors of human histone methyltransferase NSD2 | inhibition, % at 12.5 µM | NSD2 peptide methylation, AlphaScreen, 120 min | AID 743445 | 310,000 compounds, 0.54% hits; in the data active means inhibition above about 50%
MITF act = increases MITF-driven TRPM1 promoter luciferase signal. activation, % at 12.5 µM. 300,000 compounds, 0.75% hits. SK-MEL-5 TRPM1-promoter luciferase, 24 h; % of positive control, neutral wells = 0. AID 588334;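 active means mean activation of at least 80% with every replicate also reaching 80%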;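 further: 0% = neutral control wells and 100% = parthenolide positive control wells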
PfHsp90 yeast 2 = reduces growth (ATP signal) of yeast expressing P. falciparum Hsp90; S. cerevisiae expressing PfHsp90, BacTiter-Glo ATP, 48 h; yeast lacking PDR1 and PDR3 efflux regulators; inhibition, % at 9.4 µM; 310,000 compounds, 0.32% hits; AID 504621;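 active means every replicate shows inhibition above about 80%, whatever the replicate mean, limit read from the data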;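 further: 0% = DMSO neutral controls and 100% = 20 µM radicicol positive controls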
* = called active by the depositor; u = inconclusive; x = no result shown.

SMILES	Wnt bcat act	MITF TRPM1 inh	N-glyco inh	NSD2 HMT inh	MITF act	PfHsp90 yeast 2
Cc1[nH]c2ccc(OCc3ccccc3)cc2c1CCN1C(=O)OC(C)(C)C1(C)O (stereo unspecified)	-2.6	x	0.7	x	x	-0.8
COc1ccc(OCCNC(=O)c2ccccc2Cl)cc1	-0.3	14.5	0.6	-2.4	-6.6	8.5
Cc1ccc(C(=O)NC(=S)NCC2CCCO2)cc1 (stereo unspecified)	x	-82.9	0.0	-0.2	u	4.4
CCCS(=O)(=O)c1nnnn1-c1cccc(OC)c1	x	70.1*	-11.3	x	-70.8	-22.3
Fc1ccccc1NC(=S)N1CCC(c2ccccc2)C1 (stereo unspecified)	48.3*	-101.2	-0.5	18.6	109.0*	-29.0
CCS(=O)(=O)c1ncc(Cl)c(C(=O)Nc2ccccc2OC)n1	-0.3	40.9	-13.4	-2.0	x	-7.5
O=C(N/N=C/c1cccs1)c1c[nH]c2ccccc12	30.5*	-61.1	-3.2	-0.6	61.8	x
Clc1ccc2oc(-c3ccccc3)cc(=NCCCN3CCOCC3)c2c1	57.4*	-95.9	3.6	3.3	103.2*	-6.4
O=[N+]([O-])c1ccc(Sc2cccc3cccnc23)c([N+](=O)[O-])c1	21.9	75.8*	-21.3	7.4	-76.2	-8.6
CC1CCC(NC(=O)c2cccn2C)CC1 (stereo unspecified)	42.1*	-70.6	-13.5	1.2	76.6	x
c1ccc(Nc2ccccc2Nc2ccccn2)nc1	-1.4	1.6	2.4	3.7	-4.1	x
O=C(NCCc1c[nH]c2ccccc12)[C@H](Cc1c[nH]c2ccccc12)NC1(C(=O)NC2CCCCC2)CCCCCCC1	x	x	x	-1.7	x	x
CCC(C)c1ccccc1N1CC(C(=O)N2CCN(S(=O)(=O)c3cccc([N+](=O)[O-])c3)CC2)CC1=O (stereo unspecified)	-4.4	21.4	2.4	2.0	-17.2	-14.8
CCc1cccc(CC)c1NC(=O)CN1C2CCCC1CC(NC(=O)Nc1cccc(OC)c1)C2 (stereo unspecified)	-0.4	5.2	38.8*	1.9	-0.6	x
CCn1c2ccccc2c2cc(C=NNC(=O)c3ccoc3C)ccc21	x	x	x	-6.5	x	x
O=c1c(CO)cc(CO)cc(CO)c1O	0.1	0.7	1.2	-0.1	2.6	3.9
Cc1cccc2sc(NNC(=O)c3ccc(S(=O)(=O)N4CC(C)CC(C)C4)cc3)nc12 (stereo unspecified)	-18.2	77.7*	-15.6	x	-76.4	73.1
Cc1nc2cc(NC(=O)c3ccc([N+](=O)[O-])s3)ccc2s1	17.7	103.8*	-11.8	-4.3	-102.9	-7.8
Cc1ccc(OC(C)C(=O)N2CCN(c3ccccn3)CC2)cc1 (stereo unspecified)	-2.6	-2.0	0.6	-2.0	3.0	-17.3
CCSc1nnc(NC(=O)c2cccc3ccccc23)s1	0.2	4.8	1.4	x	1.3	-42.0
CCCS(=O)(=O)NC(=O)C1(C)CCN(C(=O)c2ccc(C(=O)OC)cc2)C1 (stereo unspecified)	2.0	x	-0.3	-1.3	x	x
CNC(=S)N1CCN(c2ccc(Cl)c(Cl)c2)CC1	-2.0	-5.0	-1.8	-0.5	4.2	7.0
COc1ccc(-c2nnc(-c3ccc(N(C)C)cc3)o2)cc1	x	-66.8	-1.2	x	65.1	9.6
Cc1cc2oc(C(=O)Nc3nonc3C)c(C)c2cc1C	u	-117.2	-6.5	0.6	119.7*	-15.5
O=C(/C=C/c1ccc([N+](=O)[O-])cc1)/C=C/c1ccco1	-0.2	55.2	30.9*	-4.1	-52.3	15.8
SMILES	Wnt bcat act	MITF TRPM1 inh	N-glyco inh	NSD2 HMT inh	MITF act	PfHsp90 yeast 2
Cc1cc(/C=N/NC(=O)c2ccccc2F)c(C)n1-c1ccccc1	51.9*	-93.9	-6.9	x	97.4*	-11.6
Cc1ccc(/C=C2/NC(=O)N(Cc3ccc(Br)cc3)C2=O)o1	x	-9.0	1.9	-0.1	11.0	108.8*
CCOC(=O)c1sc(NC(=O)C2CCC2)cc1C	37.1*	-43.2	-2.5	-0.4	44.2	-7.3
c1ccc(-c2ccc(C(c3ccccc3)n3ccnc3)cc2)cc1 (stereo unspecified)	-1.1	-6.6	-1.1	x	5.0	105.3*
CCCNC(=O)c1oc2ccc3c(c2c1C)C=CC(C)(C)O3	38.4*	-106.2	0.2	10.7	105.0*	-44.4
CCCCSc1nsc(NC(C)=O)n1	44.2*	-81.4	-4.5	-0.7	91.2*	x
O=C(/C=C/c1ccc([N+](=O)[O-])cc1)c1ccco1	3.2	-4.4	3.2	9.8	2.0	-0.4
CN(C(=O)c1cccc(NC(=O)Cc2ccc(NC(=O)C3CCN(C(=O)C4CCCC4)CC3)cc2)c1)C1CC1	-1.0	-4.6	-0.5	x	4.3	1.4
O=C1CN(c2nc(-c3ccccc3)c3cc(Cl)ccc3n2)c2ccccc2N1	x	1.8	13.8	0.4	9.6	5.3
COc1ccc(NC(=O)/C(Cl)=C(/Cl)S(=O)Cc2ccccc2)cn1 (stereo unspecified)	x	103.8*	-18.1	9.4	-103.0	119.0*
Oc1ccc(CNc2ccccc2)c2cccnc12	x	54.0	-1.4	x	x	13.4
CCOC(=O)c1nn(-c2ccc3c(c2)OCCO3)cc1O	26.7	-85.7	-6.8	-6.5	82.4*	x
O=C(O)CCCNc1cc(N2CCN(C(=O)c3ccco3)CC2)c2noc3c2c1C(=O)c1ccccc1-3	-1.4	-2.5	0.3	77.6*	-0.7	-25.3
C=CCN1C(=O)c2n[nH]c(C(C)C)c2C1c1ccc(C)cc1 (stereo unspecified)	-3.5	x	x	x	x	x
COc1ccc(CNC(=O)[C@@H]2CC=C[C@@H]3CCN(Cc4ccc(Cl)c(Cl)c4)C(=O)[C@@H]32)cc1	-0.9	-1.9	-1.2	x	4.6	x
CC(NC(=O)COC(=O)c1ccc2c(=O)n3c(nc2c1)CCCCC3)c1ccc(F)cc1 (stereo unspecified)	-2.2	x	2.6	1.2	x	x
CCCCCCC/C=C(\C)[C@@H](O)[C@@H](C)C(=O)N1CCC[C@@H]1C(=O)O[C@H](C(=O)O[C@@H](C)C(=O)O)[C@@H](C)CC	x	x	x	19.8	x	x
Cc1cccc(N2CCN(C(=O)NCc3ccc(F)cc3)CC2)c1C	3.6	-12.8	-3.1	-2.3	13.4	-0.7
CCOC(=O)N1CCN(C(=O)C2CCN(C(=O)c3ccccc3C)CC2)CC1	-1.2	74.4*	-7.7	x	-73.8	14.4
COc1cc(CNCc2ccccn2)ccc1OCc1ccc(Cl)c(Cl)c1	24.8	-106.3	-3.0	20.0	105.1*	4.4
CCOC(=O)c1sc(NC(=O)Nc2ccccc2)cc1C	u	-106.3	-10.6	0.3	105.1*	19.4
C=CCS/C(N)=N\N=C\c1c(O)ccc2ccccc12	99.0*	-60.0	-4.9	-0.1	58.4	-8.6
Nc1nnc(SCc2nnc(-c3ccccc3)o2)s1	u	-6.9	1.5	5.0	7.0	0.7
CC(C)c1ccc(NC(=O)COC(=O)CC2CCCC2)cc1	1.5	x	1.6	-3.8	x	-0.8
Clc1ccc(-c2cn3cc(Cl)ccc3n2)cc1	20.9	-7.3	-16.7	-3.5	8.9	11.1

High-throughput results deposited in PubChem by Broad Institute.
